Experimental data from PubChem BioAssay (NCI).
Compounds without any hit were thinned out: in the full panel of roughly 79,000, 15% have a hit. A number with no mark means an inactive call. The source made the active and inactive calls. No stated cut-off is given here; in the data, active means growth inhibition above about 70%; inactive means the rest.

Experiments:
[1] = NCI Yeast Anticancer Drug Screen. Data for the rad50 strain (AID 155);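 further: 0% = growth of vehicle-only cultures of the same strain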; conditions: S. cerevisiae rad50 strain growth inhibition, hits give high values
How it was run: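 Cells are treated with compound, grown, and their growth is then scored against vehicle-only cultures of the same repair-deficient yeast strain.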

[2] = NCI Yeast Anticancer Drug Screen. Data for the mec2-1 strain (AID 157); conditions: S. cerevisiae mec2-1 strain, hits give high values
How it was run: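 Using mec2-1 yeast: add compound, measure growth, express inhibition versus vehicle-treated cultures.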

[3] = NCI Yeast Anticancer Drug Screen. Data for the sgs1 mgt1 strain (AID 161);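 further: 0% = growth of cultures given vehicle only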; conditions: S. cerevisiae sgs1 mgt1 strain, hits give high values
How it was run: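 Compounds are added to genetically altered yeast, and growth is compared with cultures given vehicle alone to give percent inhibition.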

[4] = NCI Yeast Anticancer Drug Screen. Data for the cln2 rad14 strain (AID 165);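 further: 0% = growth equal to vehicle treated cultures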; conditions: S. cerevisiae cln2 rad14 strain, hits give high values
How it was run: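 Yeast strain cln2 rad14, bearing defects in cell cycle control and DNA repair, serves as the test system; values reflect growth inhibition compared with vehicle.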

[5] = NCI Yeast Anticancer Drug Screen. Data for the bub3 strain (AID 167); conditions: S. cerevisiae bub3 mutant strain, hits give high values
How it was run: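 Part of a panel of yeast mutants defective in DNA damage repair or cell cycle regulation. Each strain is grown with compound, and inhibition is calculated relative to solvent-treated cultures.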

[6] = NCI Yeast Anticancer Drug Screen. Data for the mlh1 rad18 strain (AID 175); conditions: S. cerevisiae mlh1 rad18 strain growth inhibition, hits give high values
How it was run: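 Steps: expose repair-defective yeast to compound; measure growth; express inhibition against vehicle-treated controls.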

[7] = at 5.0 µM (retest, dose inferred, filed as 0.5)
[8] = at 50.0 µM (retest, dose inferred, filed as 5.0)

| SMILES | growth inhibition [1, 7] [%] | growth inhibition [1, 8] | growth inhibition ([1]; at 50.0 µM) | growth inhibition [2, 7] [%] | growth inhibition [2, 8] | growth inhibition ([2]; at 50.0 µM) | growth inhibition [3, 7] | growth inhibition [3, 8] | growth inhibition ([3]; at 50.0 µM) | growth inhibition [4, 7] [%] | growth inhibition [4, 8] | growth inhibition ([4]; at 50.0 µM) | growth inhibition [5, 7] | growth inhibition [5, 8] | growth inhibition ([5]; at 50.0 µM) | growth inhibition [6, 7] | growth inhibition [6, 8] | growth inhibition ([6]; at 50.0 µM) |
| --- | --- | --- | --- | --- | --- | --- | --- | --- | --- | --- | --- | --- | --- | --- | --- | --- | --- | --- |
| Oc1c(Br)c(Br)c(O)c(Br)c1Br | 12 | 50% | 98.9% (active) | 7 | 33% | 99.2% (active) | 7% | 58% | 94.5% (active) | 5 | 13% | 37.5% | 8% | 42% | 97.8% (active) | 10% | 35% | 98% (active) |
| CC(=O)OC12CC(C(F)(F)F)(C(F)(F)F)OC1(OC(C)=O)CC(C(F)(F)F)(C(F)(F)F)O2 (stereo not given) | 1 | 15% | 49.5% | -8 | 48% | 29.8% | 4% | 66% | 50.2% | 18 | 56% | 71% (active) | 7% | 28% | 67.1% | -4% | 66% | 86.3% (active) |
| CC(=O)/C=C1\C(=O)Nc2ccccc21 | 20 | 97% (active) | 85.1% (active) | 10 | 100% (active) | 91.6% (active) | 16% | 92% (active) | 91.7% (active) | 26 | 95% (active) | 32.9% | 12% | 99% (active) | 87.7% (active) | 14% | 99% (active) | 78.7% (active) |
| Fc1ccc(CN2COc3c(cc(Cl)c4cccnc34)C2)cc1 | 9 | 97% (active) | 99.2% (active) | 1 | 97% (active) | 99.6% (active) | 2% | 99% (active) | 99.6% (active) | -8 | 98% (active) | 99.3% (active) | -5% | 99% (active) | 99.5% (active) | 11% | 99% (active) | 99.5% (active) |
| C=C1CC(c2ccc(OCCCN3C(=O)c4ccccc4C3=O)c(OC)c2)OC1=O (stereo not given) | -9 | 97% (active) | 76.3% (active) | 24 | 91% (active) | 88.2% (active) | 1% | 89% (active) | 91% (active) | 11 | 93% (active) | 89.2% (active) | -16% | 95% (active) | 92% (active) | 10% | 97% (active) | 96.8% (active) |
| OC1(C2c3ccccc3-c3ccccc32)c2ccccc2-c2ccccc21 | 66 | 90% (active) | 94.4% (active) | 38 | 94% (active) | 80.7% (active) | 45% | 94% (active) | 94.3% (active) | 11 | 90% (active) | 52.1% | 28% | 92% (active) | 81.1% (active) | 84% (active) | 93% (active) | 94.6% (active) |
| CC/C(=N\NS(=O)(=O)c1ccc(C)cc1)c1cccc(OC)c1 | 34 | 47% | 69.6% | 12 | 37% | 40.6% | 50% | 90% (active) | 88.8% (active) | 37 | 78% (active) | 51.2% | 43% | 86% (active) | 36.6% | 36% | 87% (active) | 92.2% (active) |
| Cc1[nH]nc(-c2ccon2)c1N=O | 12 | 61% | 68.7% | -28 | 66% | 28.8% | 16% | 80% (active) | -1.75% | 22 | 48% | 4.65% | 56% | 90% (active) | 78.7% (active) | 64% | 93% (active) | 58.4% |
| CCCCN(CCCC)CCCCNc1ccc(C)c2sc3ccccc3c(=O)c12 | 36 | 99% (active) | 98.7% (active) | 23 | 98% (active) | 99.2% (active) | 83% (active) | 98% (active) | 98.8% (active) | 18 | 98% (active) | 98.3% (active) | 50% | 98% (active) | 98.8% (active) | 65% | 98% (active) | 99.2% (active) |
| Clc1cc(Cl)c(NN=C(c2ccccc2)c2ccccc2)c(Cl)c1 | 37 | 97% (active) | 99.5% (active) | 39 | 97% (active) | 99.2% (active) | 57% | 98% (active) | 99.7% (active) | 43 | 97% (active) | 99.4% (active) | 87% (active) | 98% (active) | 58.5% | 72% (active) | 98% (active) | 99.5% (active) |
